Bioassay records: PubChem, several laboratories
SENP7 inh – inhibitors of human SENP7 protease; inhibition, % at 5 µM; recombinant SENP7, Z-RLRGG-aminoluciferin luminescence, 40 min; Q9BQF6; hit rate 1.5% among 330,000; AID 434973;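 active = inhibition above about 50% at the single test dose, limit read from the data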
Platelet DG rel – platelet dense granule release activity; inhibition, %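 (compounds screened at 7.5 µM in platelet-rich plasma)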; human platelet-rich plasma, SFLLRN dense granule ATP release, luminescence; hit rate 0.22% among 300,000;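 active = mean replicate score, as percent of positive control, at or above 50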
SENP8 block-1 – blocks human SENP8 cleavage of Nedd8 substrate; Q96LD8; recombinant SENP8, Nedd8 substrate fluorescence; inhibition, % at 20 µM; hit rate 0.64% among 360,000; AID 602440; in the data active = inhibition mostly above about 40%, no sharp cut-off; inactive = mostly below about 27%
Target sequence (Q96LD8 whole entry, looked up): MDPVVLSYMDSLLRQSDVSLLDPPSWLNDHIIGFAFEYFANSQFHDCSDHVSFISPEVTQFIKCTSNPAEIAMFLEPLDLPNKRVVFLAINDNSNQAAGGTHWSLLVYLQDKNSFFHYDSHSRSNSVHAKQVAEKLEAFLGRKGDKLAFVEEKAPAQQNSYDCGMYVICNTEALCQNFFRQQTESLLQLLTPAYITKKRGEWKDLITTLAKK
SENP8 block-2 – SENP8 protease inhibition; purified SENP8, Z-RLRGG-aminoluciferin cleavage, luminescence; Q96LD8; hit rate 1.2% among 330,000; inhibition, % at 10 µM; AID 2540; in the data active = inhibition above about 50%
SENP6 inh – blocks the human protease SENP6; inhibition, % at 10 µM; hit rate 1.8% among 330,000; Recombinant SENP6 catalytic domain, aminoluciferin luminescence; Q9GZR1;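 active = inhibition above about 50% at the single tested dose, limit read from the data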
SENP8 conf – confirmation of human SENP8 protease inhibitors; shares compounds with SENP8 block-1; purified SENP8, Nedd8-AMC/pro-Nedd8 cleavage fluorescence, 30 min; inhibition, % at 25 µM; hit rate 15% among 1,400; AID 624319; in the data active = inhibition mostly above about 39%, no sharp cut-off; inactive = mostly below about 34%
A number is an active result; 0 = inactive; - = no result shown; ! = not confirmed by another sample. A selection: hits, their analogues and other compounds. The true share with any hit is near 2.4%.

SMILES | SENP7 inh | Platelet DG rel | SENP8 block-1 | SENP8 block-2 | SENP6 inh | SENP8 conf
COc1ccc(CCNC2CC(=O)N(CCc3ccccc3)C2=O)cc1 (centres undefined) | 0 | 0 | 0 | 0 | 0 | -
O=C(O)/C=C/C(=O)Nc1ccc(C(=O)c2ccccc2)cc1 | 0 | 0 | 0 | 0 | 0 | -
CCCCCC(=O)N1C[C@H](n2cc(-c3ccc(F)cc3)nn2)[C@@H](O)C[C@@H]1c1ccc(Cl)cc1 | - | - | 0 | - | - | -
CC(=O)NC12CC3CC(C1)CC(C(=O)N1CCN(c4ncccn4)CC1)(C3)C2 | 0 | 0 | 0 | 0 | 0 | -
CCCn1nc([N+](=O)[O-])c(C(C#N)c2nc3ccccc3o2)c(Cl)c1=O (centres undefined) | 0 | 0 | 43 | 0 | 0 | 0
CCOC(=O)C1=C(CN2CCSCC2)NC(=O)NC1c1cccc([N+](=O)[O-])c1 (centres undefined) | 0 | 0 | 44 | 0 | 0 | 0
COc1ccc(C(=O)Cn2c(C)nc([N+](=O)[O-])c2Br)cc1 | 0 | 0 | 0 | 0 | 0 | -
N#CC1=C(N)Oc2c(oc(CO)cc2=O)C1c1cccs1 (centres undefined) | 0 | 0 | 45 | 0 | 0 | 0
Cc1cccc(OCCC(=O)Nc2c(C)n(C)n(-c3ccccc3)c2=O)c1 | 0 | 0 | 42 | 0 | 0 | 0
OCCN1CCN(C(=S)c2ccc(Cl)c(Cl)c2)CC1 | 0 | 0 | 42 | 0 | 0 | 34
CCOc1ccc(NC(=O)COC(=O)CC2CC3CCC2C3)cc1 (centres undefined) | 0 | - | 0 | 0 | 0 | -
CC(=O)Nc1cccc(NC(=O)CSc2nnc3ccc(-c4ccncc4)nn23)c1 | 0 | 0 | 0 | 0 | 0 | -
COc1ccc2cc3cc(C(=O)N4CCN(C5CCCCC5)CC4)oc3nc2c1 | 0 | 0 | 0 | 0 | 0 | -
COc1ccc(C(=O)OCCCN(C)C)cc1OC | 0 | 0 | 41 | 0 | 0 | 0
O=C(CNC1CCN(Cc2ccccc2)CC1)Nc1ccc(S(=O)(=O)N2CCCCC2)cc1 | 0 | 0 | 43.4 | 0 | 0 | 0
O=C(c1ccc2c(c1)N(Cc1cccc(Cl)c1)C(=O)c1ccccc1S2(=O)=O)N1CCN(c2ccccn2)CC1 | 0 | 0 | 0 | 0 | 0 | -
CC(Nc1cc(N2CCCC2)ccc1[N+](=O)[O-])c1ccccc1 (centres undefined) | 0 | - | 45 | 0 | 0 | 0
Cc1ccc(C2=NS(=O)(=O)N(C)C(C(=O)Nc3cc(C)n(CC(=O)N4CCC(C)CC4)n3)=C2)cc1 | 0 | 0 | 0 | 0 | 0 | -
CC1=C(/C=N/Nc2ccc([N+](=O)[O-])cc2[N+](=O)[O-])C(C)(C)CCC1 | 0 | 0 | 46 | 0 | 0 | 0
CN1CCC(=NNC(=O)C(=O)NC2CCCC2)CC1 | 0 | 0 | 40.3 | 0 | 0 | 0
CC(C)[C@@H](C(=O)NCC1CCCO1)N1C(=O)N2CCc3c([nH]c4ccccc34)[C@@]2(C)C1=O (some centres undefined) | 0 | 0 | 51 | 0 | 0 | 0
COc1ccc(-c2csc(CCN3N=C(C)CC3=O)n2)cc1 | 0 | 0 | 59.0 | 0 | 0 | 62.0
COc1ccc(C(=O)n2c(N)nc3ccccc32)cc1OC | 0 | 0 | 0 | 0 | 0 | -
O=[N+]([O-])c1ccccc1NC1CCN(Cc2ccccc2)CC1 | 0 | 0 | 44 | 0 | 0 | 0
Cc1ccc(NS(=O)(=O)c2ccc3c(c2)C(=O)c2ccccc2C3=O)c(C)c1 | - | - | 0 | - | - | -
SMILES | SENP7 inh | Platelet DG rel | SENP8 block-1 | SENP8 block-2 | SENP6 inh | SENP8 conf
CCCOC(=O)/C(=C\c1ccc([N+](=O)[O-])o1)NC(=O)c1ccccc1 | 0 | 0 | 0 | 0 | 0 | -
CCOc1[nH]n(-c2ccccc2)c(=O)c1C=Nc1ccccc1 | 0 | 0 | 0 | 0 | 0 | -
O=C(N/N=C/c1cc([N+](=O)[O-])ccc1Cl)c1cc(-c2ccccc2)nc2ccccc12 | 0 | 0 | 41.4 | 0 | 0 | 0
Cc1nc(N)sc1-c1csc(Nc2ccccn2)n1 | - | 0 | 0 | - | - | -
COc1ccc(/C=N/NC(=O)c2cccc(NC(C)=O)c2)c(OC)c1 | 0 | 0 | 0 | 0 | 0 | -
COc1ccc(OCCNc2cc(N3CCCCC3)ccc2[N+](=O)[O-])cc1 | 0 | 0 | 0 | 0 | 0 | -
COc1ccc(CCNC(=O)[C@H](C)N2C(=O)N3CCc4c([nH]c5ccccc45)[C@@]3(C)C2=O)cc1OC | 0 | 0 | 0 | 0 | 0 | -
CC(C)[C@@H](C(=O)NC1CC1)N1C(=O)N2CCc3c([nH]c4ccccc34)[C@@]2(C)C1=O | 0 | 0 | 51 | 0 | 0 | 0
CC(Sc1ccsc1[N+](=O)[O-])C(=O)NCCc1ccc(Cl)cc1 (centres undefined) | 0 | 0 | 42 | 0 | 0 | 0
CSc1nncc(/C(C)=N\Nc2ccccc2C)n1 | 0 | 0 | 54 | 0 | 0 | 0
Cc1cccc(NC(=O)CNC(=O)CN2C(=O)NC3(CCCc4ccccc43)C2=O)c1C (centres undefined) | 0 | 0 | 0 | 0 | 0 | -
COCC(=O)N1CCN(c2ccc([N+](=O)[O-])cc2)CC1 | 0 | 0 | 42.0 | 0 | 0 | 0
